High-throughput results as filed in PubChem.
TGFb SMAD3 inh: inhibitors of TGF-b signaling | HepG2 CAGA-GFP TGF-b/SMAD3 reporter, GFP fluorescence, 18 h; TGF-beta stimulated, 500 pg/mL final | Potency, µM (top dose mostly 46.1 µM), for the others: at the top dose activity, negative = inhibition, usual class: inhibitors | actives 1.2% (n = 410,000) | AID 588855; also: potency is read from the fitted curve at half-maximal effect; % is scaled to controls: 0 for no effect and ±100 for the full control effect; nearly all actives have a fitted effect of over 65% in size
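Inhibition of TGF-beta-driven CAGA-GFP reporter expression in HEPG2 cells is measured by cellular GFP fluorescence after 18 h stimulation with 500 pg/mL recombinant TGF-beta in 1% FBS medium at 37 degrees C.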
IL1B secr inh: inhibitors of inflammasome signaling (IL-1 beta secretion) | AID 743279 | actives 4.7% (n = 360,000) | activity change, % at 57.5 µM | THP-1 LPS/ATP IL-1B secretion, AlphaLISA, 16 h; active compounds read low; in the data active = activity change below about -50%; inconclusive = mostly about -30% to -49%; also: % is scaled to controls: 0 for no effect and ±100 for the full control effect
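THP-1 cells pretreated 1 hr with compounds (up to 57.5 uM final), then stimulated with LPS (250 ng/mL final) plus ATP (1.25 mM final); secreted IL-1B measured by AlphaLISA after 16 hr, decreased signal indicating inhibition.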
ASM inhibitor: human S-ASM enzyme inhibition | P17405 | placental ASM, HMU-PC fluorogenic substrate, 60 min | Potency, µM (series often up to 57.5 µM), without a hit: at the highest dose activity change, negative = inhibition, usual class: inhibitors | actives 0.006% (n = 340,000); also: potency is read from the fitted curve at half-maximal effect
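Fluorescence read-out (Ex 386 nm, Em 447 nm) after stopping the reaction at pH 10. Enzyme: ASM from human placenta; substrate HMU-PC0, 9 uM final; 60 min, 37 °C. Compound preincubation 10 min, ambient temperature.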
HepG2 viability: counter-screen for TGF-b inhibitors: cytotoxicity in HepG2 cells | HepG2 CAGA-GFP viability, ATP luminescence, 18 h | Potency, µM (highest dose often 46.1 µM), without a hit: at the highest dose activity change, negative = cytotoxicity, most hits filed as cytotoxic | actives 0.76% (n = 410,000) | AID 588856; also: potency is read from the fitted curve at half-maximal effect
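HepG2 CAGA-GFP cells (1000/well, DMEM with 1% FBS) received compound, then TGF-beta at 500 pg/mL final, and were incubated 18 hours at 37 degrees C. Viability was read by CellTiter-Glo luminescence. Media-only wells were set as complete cell-killing and DMSO as no toxicity.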
DT40 TDP1 CPT: DT40-hTDP1 cell growth loss with CPT | actives 12% (n = 420,000) | chicken DT40 Tdp1-/-;hTDP1 cells + 20 nM CPT, ATP luminescence, 48 h | AID 686979 | Potency, µM (top dose mostly 46.2 µM), without a hit: at the top dose activity change, negative = growth inhibition, usual class: inhibitors; also: potency is read from the fitted curve at half-maximal effect; % is scaled to controls: 0 for no effect and ±100 for the full control effect; nearly all actives have a fitted effect of over 55% in size
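Chicken DT40 Tdp1-/- cells stably complemented with human TDP1 were seeded at 400 cells/well in medium containing 20 nM camptothecin, exposed to pin-transferred compounds, and grown at 37 °C for at least 48 hr. Viability was read as ATP luminescence.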
TDP1 cell noCPT: qHTS for Inhibitors of human tyrosyl-DNA phosphodiesterase 1 (TDP1): qHTS in cells in absence of CPT; DT40 Tdp1-/- hTDP1 cells, no CPT, ATP luminescence, 48 h; Potency, µM (doses to about 46.2 µM), for the others: at the highest dose activity change, negative = growth inhibition, actives largely listed as inhibitors; actives 15% (n = 420,000); AID 686978, 2013; also: potency is read from the fitted curve at half-maximal effect; % is scaled to controls: 0 for no effect and ±100 for the full control effect; nearly all actives have a fitted effect of over 55% in size
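Chicken DT40 Tdp1-/- cells complemented with human TDP1, screened without camptothecin (DMSO vehicle only), 400 cells/well. Compounds pin-transferred, cells incubated at 37 °C for at least 48 hr. Growth read as ATP-dependent luminescence (CellTiter-Glo, 30 min at RT).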
Starred values were filed as active, the others as inactive; i = inactive; ? = inconclusive; nt = no result shown. Only some compounds are listed: those with a hit (about 19% of all), similar ones and a draw of the others. Unless noted, calls follow the shape of the dose curve; as a rule, active = well fitted curve in the direction sought with a large enough effect; inconclusive = small, poorly fitted or top-dose-only effect, or another doubt; inactive = no such curve, though single readings can be large; an effect the other way counts as inactive or inconclusive.

SMILES	TGFb SMAD3 inh	IL1B secr inh	ASM inhibitor	HepG2 viability	DT40 TDP1 CPT	TDP1 cell noCPT
CCCNc1sc(S(=O)(=O)CCC)nc1S(=O)(=O)c1ccc(C)cc1	-1%	2	-2%	-4%	?	?
CC1CC(C)CN(S(=O)(=O)CC23CCC(CC2=O)C3(C)C)C1 (stereo not drawn)	3%	-2	-3%	8%	-1%	-18%
O=C(O)CSc1cc(NS(=O)(=O)c2ccc(Cl)cc2)c2ccccc2c1O	?	-84*	?	6.3µM*	4.6µM*	2.3µM*
COc1ccc(C(=O)NN2CCCCC2)cc1OC	-2%	-16	2%	-6%	-2%	-10%
Clc1ccc2nc(N3CCCCC3)[nH]c2c1	-5%	-15	3%	-5%	-23%	-10%
CC(=O)Nc1cccc(/C(C)=N/NC(=S)NC(C)C)c1	12%	-27	3%	-15%	3.7µM*	4.6µM*
CSc1cccc(NS(=O)(=O)c2ccc3c(c2)oc(=O)n3C)c1	-10%	11	-2%	-17%	23µM*	?
COc1ccc(-n2c(COc3cccc4ccccc34)nnc2SCC#N)cc1	?	-21	-14%	0%	?	?
CN(C)C=Nc1ncc2c3ccccc3n(CCN(C)C)c2c1C#N	?	-77*	6%	-6%	21µM*	23µM*
COc1ccc2cc(Br)ccc2c1CC(=O)NC1CC(C)(C)NC(C)(C)C1	-60%	-66*	1%	-90%	?	23µM*
O=C(COc1ccc(F)cc1)Nc1nc(-c2ccccn2)cs1	?	21	nt	-1%	7.3µM*	7.3µM*
COc1ccc(NC(=O)C(=O)NCCN2CCN(C(=O)c3cccc(Br)c3)CC2)cc1	-9%	-10	0%	23%	-26%	?
CC(C)C[C@@H](C(=O)NC1CCN(Cc2ccccc2)CC1)N1C(=O)N2CCc3c([nH]c4ccccc34)[C@@]2(C)C1=O	?	-25	-2%	13µM*	12µM*	21µM*
Cc1nn(-c2ccccc2)c(C)c1C(=O)OCC(=O)Nc1cccc(S(N)(=O)=O)c1	5%	-2	-2%	-14%	?	?
Cc1ccc(NC(=O)c2c(C)oc3ccc(O)c(CN(C)Cc4ccccc4)c23)c(C)c1	nt	nt	nt	-22%	16µM*	15µM*
CCN(CC)CCn1c2c(c(SCC(=O)Nc3nc4ccc(C)cc4s3)nc1=O)CCC2	8%	6	-7%	5%	6.5µM*	5.8µM*
C[C@@]12C(=O)N(c3ccccc3)C(=O)N1[C@@H]1c3ccccc3OC[C@@H]1[C@H]2c1ccccc1	-1%	-6	-9%	-16%	16µM*	?
Cc1ccc(S(=O)(=O)N(CCC(=O)NCc2ccccc2F)c2ccccc2)cc1	4%	-21	-1%	-2%	?	?
Cc1cc(C(=O)NC(C)C2CC2)c(Cl)cc1Cl (stereo not drawn)	3%	-6	-3%	-11%	2%	-8%
Fc1ccccc1C1c2cccn2CCN1C(=S)Nc1ccc(Br)cc1 (stereo not drawn)	22µM*	-86*	-4%	-5%	21µM*	?
COc1cc(Nc2ncc3c(n2)CCN(Cc2cccc(C)c2)C3)cc(OC)c1	?	nt	nt	-48%	3.7µM*	3.3µM*
